# Rows were chosen to be rich in hits. Some 3.6% of all compounds tested hit in one or more screens of this group.
# IkB sig inh: IkB Signaling | ABC-DLBCL IkBa-CBG/CBR dual luciferase ratio, 4 h; response scale: scaled: untreated 0%, proteasome inhibitor 100% | Potency, µM (doses to about 57.1 µM), for the others: at the top dose IkBa stabilization activation | 110,000 tested, 0.04% active; active means well fitted curve in the direction sought with a large enough effect in the signal ratio, not every such curve was filed as active; inconclusive means small, poorly fitted or top-dose-only effect, or a change in a side signal; the % refers to the signal ratio;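 further: the direction sought is a rising ratio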
#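 Curves were fitted separately to fusion (green), unfused (red) and ratio luminescence, then classed by r2, magnitude and activity. Cells: OCI-Ly3, 4 h compound plus doxycycline at 37C; 10 uM MG-132 defined full response.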
# CRE-bla Fsk: Cell signaling CRE-BLA (Fsk stim); AID 662, 2007; Potency, µM (series often up to 38.2 µM), for the others: at the highest dose activity change, negative = inhibition, most hits filed as activators; 71,000 tested, 2.5% active; CHO CRE-bla reporter (cAMP response element driving beta-lactamase), forskolin EC10, beta-lactamase ratio; active means well fitted activation curve with a large enough effect in the signal ratio, with a control signal flat, not every such curve was filed as active; inconclusive means small, poorly fitted or top-dose-only effect, or effect the other way, or a change in a side signal; the % refers to the signal ratio; further: % of control where 0% means no effect
#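 Titrated compounds plus EC10 NKH 477 on CHO CRE-bla cells, 3 h, 37 °C. CCF4, 2 h RT. Ratio 460/530 nm → AC50.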
# TSHR ag: qHTS Assay for Agonists of the Thyroid Stimulating Hormone Receptor; 73,000 tested, 0.48% active; Potency, µM (series often up to 57.1 µM), inactives show at the highest dose activation, usual class: activators; HEK293-CNG-TSHR cells (CNG channel as cAMP sensor), membrane potential dye, cAMP; Thyrotropin receptor (Homo sapiens), P16473; AID 926, 2007; active means well fitted activation curve with a large enough effect in the main read-out, with a control signal flat, not every such curve was filed as active; inconclusive means small, poorly fitted or top-dose-only effect, or a change in a side signal; inactive means no such curve, though single readings can be large or run the other way; % of control where 0% means no effect;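 further: the control signal comes from parental cells without the receptor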
# Target sequence (P16473 whole entry, looked up): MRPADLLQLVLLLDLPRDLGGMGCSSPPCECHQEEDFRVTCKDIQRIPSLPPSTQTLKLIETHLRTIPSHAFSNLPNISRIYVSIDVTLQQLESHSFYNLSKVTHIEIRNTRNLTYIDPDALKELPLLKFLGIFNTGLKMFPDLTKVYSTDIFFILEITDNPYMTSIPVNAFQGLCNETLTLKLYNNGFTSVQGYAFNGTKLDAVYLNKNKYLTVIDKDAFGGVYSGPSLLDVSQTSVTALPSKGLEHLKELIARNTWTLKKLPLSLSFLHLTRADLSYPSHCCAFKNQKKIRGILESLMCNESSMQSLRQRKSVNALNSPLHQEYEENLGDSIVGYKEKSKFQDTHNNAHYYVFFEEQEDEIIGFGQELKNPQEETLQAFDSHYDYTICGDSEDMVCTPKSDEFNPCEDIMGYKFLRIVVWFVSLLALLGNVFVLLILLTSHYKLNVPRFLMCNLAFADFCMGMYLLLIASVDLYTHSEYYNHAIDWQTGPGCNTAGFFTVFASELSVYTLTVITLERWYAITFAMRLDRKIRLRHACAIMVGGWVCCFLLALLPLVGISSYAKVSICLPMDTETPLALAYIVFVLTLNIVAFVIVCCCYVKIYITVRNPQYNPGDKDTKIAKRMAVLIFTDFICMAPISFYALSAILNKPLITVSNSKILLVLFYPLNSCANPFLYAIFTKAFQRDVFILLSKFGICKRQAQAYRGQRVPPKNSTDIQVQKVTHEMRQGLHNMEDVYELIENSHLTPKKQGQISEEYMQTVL
#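 HEK 293 cells stably expressing TSHR and a modified CNG channel, with CNG-only parental cells as counterscreen, were preloaded 60 min at room temperature with membrane potential dye containing 100 uM RO 20-1724. Compound exposure was 30 min, and depolarization was read as fluorescence at 590 nm.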
# ERK AVP inh: qHTS Assay for Inhibitors of the ERK Signaling Pathway using a Homogeneous Screening Assay. HEK293-V1b, vasopressin-stimulated pERK AlphaScreen. Potency, µM (top dose mostly 57.5 µM), for inactives: top-dose activity, negative = inhibition, most hits filed as inhibitors. 72,000 tested, 0.99% active. AID 995, 2007; further: on the % scale 0 is the no-effect control and ±100 the full control effect; nearly all actives have a fitted effect of over 55% in size
#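 Phosphorylated ERK1/2 detected via AlphaScreen bead proximity in lysates of V1b-expressing HEK293 cells given 25 nM vasopressin for 5 min after 30 min compound exposure (37 °C). AC50 from Hill equation; basal DMSO 0%, vasopressin 100%.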
# HEK293 cAMP ctrl: qHTS Assay for Agonists of the Thyroid Stimulating Hormone Receptor: Activators of Intracellular cAMP Concentrations in Parental HEK 293. parental HEK293 CNG cAMP sensor, membrane potential fluorescence. Potency, µM (doses to about 57.1 µM), for the others: top-dose activation, most hits filed as activators. 73,000 tested, 2.5% active. AID 938, 2007; further: % of control where 0% means no effect; nearly all actives have a fitted effect of over 55% in size
#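 Counterscreen for endogenous-receptor signalling: CNG-channel HEK 293 cells report cAMP rise by membrane depolarization. After 60 min dye equilibration with 100 uM RO 20-1724, compounds incubated 30 min before bottom-read fluorescence at 590 nm.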
# Active calls of the source: *; ? = inconclusive; / = no result shown; ! = a repeat was not active; [ ] = dose if it differs, or a comment. Unless noted, the call rests on the fitted dose curve; in most records, active means well fitted curve in the direction sought with a large enough effect; inconclusive means small, poorly fitted or top-dose-only effect, or another doubt; inactive means no such curve, though single readings can be large; an effect the other way counts as inactive or inconclusive. Potency means the concentration at half of the fitted maximal effect.
SMILES,IkB sig inh,CRE-bla Fsk,TSHR ag,ERK AVP inh,HEK293 cAMP ctrl
Cc1ccc(-c2nnc(N3CCOCC3)c3ccccc23)cc1S(=O)(=O)NCC1CCCO1 (stereo unspecified),-1%,3.2µM*,9%,-7%,-5%
COc1ccc(-c2nnc3sc(-c4ccco4)nn23)cc1OC,?,?,/,21%,27%
CC(C)Cn1cc(NC(=O)Nc2cccc(C(F)(F)F)c2)c2ccccc2c1=O,2%,/,/,/,/
Cc1c(-c2ccccc2)c(P(=O)(N2CCOCC2)N2CCOCC2)c2ccccn12,1%,-3%,21%,-5%,5%
CSc1nc(N)nc(SCC(=O)c2ccccc2)c1C#N,?,3.2µM*,-3%,-26%,-1%
Nc1nc2ccc(OC(F)(F)F)cc2s1,-1%,13µM*!,-10%,-22%,-14%
CCOc1nc(-c2ccc(C)cc2)ccc1-c1noc(COC)n1,-1%,?,7%,21%,24%
CN(C)c1ccc(-c2nnc(-c3ccc(S(=O)(=O)C(F)F)cc3)o2)cc1,1%,3%,11%,-16%,-1%
CCOc1ccc(-c2[nH]ncc2Oc2ccccc2OC)c(O)c1,7%,24%,8%,-4%,-13%
CC(=O)c1c(C)[nH]c(C(=O)OCCCCN2C(=O)c3ccccc3C2=O)c1C,?,3%,/,13µM*,23%
COc1ccc(-n2nc(C(=O)Nc3cccc(C(F)(F)F)c3)c3c4ccccc4n(C)c3c2=O)cc1,0%,/,/,/,/
Cc1nc(SCC(=O)Nc2ccc(C)c(F)c2)c2oc3ccccc3c2n1,-2%,0.63µM*,?,-18%,?
Cc1nn(-c2ccccc2)c2nc(-c3ccncc3)cc(C(=O)NCc3ccco3)c12,?,-8%,?,-15%,?
Cc1ccc2nc3c(cc(C(=O)NCc4cccnc4)c(=N)n3C(C)C)c(=O)n2c1,1%,?,-14%,2%,-1%
O=C(O)C1C2C=CC(C2)C1C(=O)Nc1cccc(F)c1 (stereo unspecified),1%,-2%,4%,4%,1%
O=C1c2ccccc2[C@@H]([C@@H]2c3ccccc3C(=O)c3cc(Br)ccc32)c2ccc(Br)cc21,1%[11.4 µM],9%[7.6 µM],-4%[11.4 µM],?,6%[11.4 µM]
CCOc1ccc(N(CC(=O)NCc2ccc(OC)cc2)S(=O)(=O)c2c(C)[nH]c(=O)[nH]c2=O)cc1,0%,/,/,/,/
CCCC(c1nnnn1C1CCCC1)N1CCN(c2ccccc2F)CC1 (stereo unspecified),2%,-5%,?,17%,5µM*
COc1ccc(C)cc1Nc1cc(C)nc2nc(C)nn12,-4%,10µM*,9%,-21%,12%
CN1CCN(CCCN2c3ccccc3Sc3ccc(C(F)(F)F)cc32)CC1,-1%[11.4 µM],12%[7.6 µM],-3%[11.4 µM],25µM*!,7%[11.4 µM]
CO/N=C\C[C@@H]1C=C[C@H](OC(C)=O)[C@H](COC(C)=O)O1,/,/,-7%[11.4 µM],11%[11.5 µM],-1%[11.4 µM]
Cc1noc(C)c1CSc1nc2ccccc2n1C,0%,7%,1%,-18%,3%
CN(C)c1ccc(NC(=O)c2cc3c(=O)n4ccccc4nc3n2C)cc1,-2%,10µM*,-4%,5%,-20%
Nc1c(C(=O)NCCN2CCOCC2)c2nc3ccccc3nc2n1-c1cccc(F)c1,-1%,7.9µM*,13%,-10%,26%
c1cncc(-c2nccc(-n3ccnc3)n2)c1,-2%[11.4 µM],?,3%,?,-14%
SMILES,IkB sig inh,CRE-bla Fsk,TSHR ag,ERK AVP inh,HEK293 cAMP ctrl
CCCCCC1NC(=O)NC1CCCCCC(=O)O (stereo unspecified),3%,-1%,3%,-20%,-2%
CCC(CC)C(=O)NCc1ccc2c(c1)cc(C)n2C,-2%,-8%,?,12%,6.3µM*
COc1ccc(C)cc1NC(=O)c1ccc(NS(=O)(=O)c2c(C)noc2C)cc1,-2%,/,/,/,/
c1cncc(-c2nc(N3CCCCCC3)c3ccccc3n2)c1,?,?,?,20µM*,25µM*
Cc1cc(C)nc(N2CCCC(C(=O)Nc3ccc4nc(C)c(C)nc4c3)C2)n1 (stereo unspecified),?,6.3µM*,4%,6%,-1%
Cc1cccc(C(c2sc3nc(-c4ccco4)nn3c2O)N2CCOCC2)c1 (stereo unspecified),-1%,/,/,/,/
CCn1cc(S(=O)(=O)CC(=O)Nc2cc(C)on2)c2ccccc21,0%,-5%,1%,23%,5%
CCCNC(=O)c1c(N)n(-c2cccc(OC)c2)c2nc3ccccc3nc12,?,?,7%,-23%,5%
CCNc1nc(C)nc2c1oc1ccccc12,0%,4%,23%,6%,-1%
Cc1oc2ccc(O)c(CN3CCOCC3)c2c1C(=O)Nc1cccc(C(F)(F)F)c1,-2%,/,/,/,/
N=C(N)SCc1cccc2c(=O)cc(-c3ccccc3)oc12,1%[11.4 µM],15%[7.6 µM],2%[11.4 µM],2%[11.5 µM],1%[11.4 µM]
CCOC(=O)C1=C(CN2CCN(CC)CC2)NC(=O)NC1c1ccc(Cl)cc1 (stereo unspecified),-3%,/,/,/,/
c1ccc(-c2ccccc2-c2nc(-c3cccnc3)no2)cc1,?,10µM*,?,2%,?
COC(=O)Cn1c(C(=O)N2CCCC2)cc2c1C[C@H]1CN(C(=O)c3ccccc3)[C@@](Cc3ccccc3)(C(=O)OC)[C@@H]21,/,-26%,?,-5%,20µM*
CCSc1nc2c(cnn2-c2ccc(C)cc2)c(=O)[nH]1,-3%,10µM*,-10%[11.4 µM],/,3%
CN(Cc1ccco1)c1ncnc2ccc(-c3ccoc3)cc12,?,?,?,-27%,16µM*
COc1ccccc1CC(=O)Nc1ccc(O)cc1C(=O)O,6%,-1%,-11%,-1%,9%
CCCN(CCC)c1nc2ccccc2nc1C(C#N)C(=O)OCCOC (stereo unspecified),0%,13µM*,/,-21%,18%
CCNc1nc(CC)nc2c1oc1ccccc12,-1%,7.9µM*,11%,-17%,7%
COc1cc2[nH]c3c(N4CCN(c5ccccn5)CC4)ncnc3c2cc1OC,?,-8%,-7%,25µM*,-5%
Cc1cc(C)n(CCc2nc(-c3cc4ccccc4o3)cs2)n1,-7%,?,?,?,16µM*
O=C(CN(C(=O)CCC(=O)Nc1nccs1)c1ccc2c(c1)OCCO2)NCc1ccco1,-1%,4%,22%,-15%,21%
O=C(/C=C/c1ccc(O)cc1)c1ccccc1O,/,/,/,4µM*,/
